# Laboratory results from PubChem BioAssay (NCATS).
# Results filed as inconclusive are left out. A call without a number means that no potency is given here. The source made the active and inactive calls. Unless noted, the call rests on the fitted dose curve; in most records, active means well fitted curve in the direction sought with a large enough effect; inconclusive means small, poorly fitted or top-dose-only effect, or another doubt; inactive means no such curve, though single readings can be large; an effect the other way counts as inactive or inconclusive.
# Experiments:
# [1] = Primary fluorescence-based thiol-reactive (MSTI) qHTS assay for identification of artifact compounds. (AID 1845221); further: nearly all actives have a fitted effect of over 65% in size; further: potency means the concentration at half of the fitted maximal effect
# Method in brief: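 MSTI probe at 4 uM final in 2% DMSO/PBS pH 7.4; compounds, 1 h at room temperature in dark. Fluorescence Ex/Em 525/598 nm, normalised to Acetyl-MSTI and MSTI, fitted to 4-parameter Hill.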
# [2] = Primary redox qHTS assay for identification of artifact compounds. (AID 1845223)
# Method in brief: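 Amplex Red (25 uM) and HRP (250 mU/mL) in HBSS, with compounds for 15 min, then 250 uM DTT for 30 min, room temperature, dark. Fluorescence 525/598 nm read; normalized to DMSO and 10 uM DA3003; Hill fit.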
# CAOV3 = test: Primary qHTS to identify gynecologic anti-cancer compounds using libraries of approved drugs and bioactive compounds (AID 1345084); conditions: Gynecologic cancer cell panel viability, ATPlite luminescence, 48 h; series mostly up to 57.5 µM; further: nearly all actives have a fitted effect of over 55% in size; further: potency means the concentration at half of the fitted maximal effect
# Method in brief: (§1)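 Cells, 1,000 per well, plated 16 h, then exposed 48 h at 37 C to compounds. Viability by ATPlite luminescence after 15 min at room temperature.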
# PA-1 = test: as above; conditions: Gynecologic cancer cell panel viability, ATPlite luminescence, 48 h; series mostly up to 57.5 µM
# Method in brief: as §1
# SKOV3 = test: as above; conditions: Gynecologic cancer cell panel viability, ATPlite luminescence, 48 h; series mostly up to 57.5 µM
# Method in brief: as §1
# [3] = molecular target: Luciferin 4-monooxygenase (Photinus pyralis) (UniProt P08659); test: Biochemical firefly luciferase enzyme assay for NPC (AID 624030);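 further: purified P. pyralis luciferase at 10 nM with luciferin and ATP substrate; nearly all actives have a fitted effect of over 70% in size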
# Method in brief: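 Counter-screen for direct inhibition of the luciferase enzyme by approved-drug library compounds, run at 10 nM enzyme in 50 mM Tris acetate (final). Luminescence was read within 5 min of enzyme-buffer addition and normalized to PTC124 versus DMSO (0%).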
# [4] = molecular target: Cytochrome P450 2D6 (Homo sapiens) (UniProt P10635); test: Cytochrome P450 family 2 subfamily D member 6 (CYP2D6) small molecule antagonists: luciferase biochemical (cell-free) qHTS assay (AID 1645840; active means well fitted curve in the direction sought with a large enough effect in the repeat runs; an effect the other way counts as inactive or inconclusive; further: nearly all actives have a fitted effect of over 55% in size; further: potency means the concentration at half of the fitted maximal effect)
# Method in brief: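 P450-Glo luminescent screen: recombinant CYP2D6 enzyme–proluciferin substrate mix preincubated with compound 10 min at room temperature, then NADPH regeneration added for 1 h at room temperature. Detection reagent added for 20 min; luciferin light read as relative luminescence units.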
# [5] = molecular target: Cytochrome P450 2C9 (Homo sapiens) (UniProt P11712); test: Cytochrome P450 family 2 subfamily C member 9 (CYP2C9) small molecule antagonists: luciferase biochemical (cell-free) qHTS assay (AID 1645842; active means well fitted curve in the direction sought with a large enough effect in the repeat runs; an effect the other way counts as inactive or inconclusive; further: nearly all actives have a fitted effect of over 55% in size; further: potency means the concentration at half of the fitted maximal effect)
# Method in brief: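 Luminescence, after 20 min with luciferin detection reagent, reflected CYP2C9 turnover during a 1 h NADPH-driven reaction at 37C. Enzyme-substrate mix contained 0.4% bovine serum albumin and was preincubated with compound 10 min at room temperature.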
# [6] = molecular target: Catechol O-methyltransferase (Homo sapiens) (UniProt P21964); test: Confirmatory Screen for Target Class Profiling of Small Molecule Inhibitors of Methyltransferases (AID 1745852; calls by dose curve; further: potency means the concentration at half of the fitted maximal effect); conditions: MTase-Glo luminescence, SAH detection, recombinant enzyme; measured here: COMT max response; stronger effect = lower value
# [7] = molecular target: Guanidinoacetate N-methyltransferase (Homo sapiens) (UniProt Q14353); test: as above; conditions: activity change, negative = inhibition: at 57.3 µM (top of the series) unless noted
# [8] = molecular target: Nicotinamide N-methyltransferase (Homo sapiens) (UniProt P40261); test: as above; conditions: MTase-Glo luminescence, SAH detection, recombinant enzyme; measured here: NNMT max response; stronger effect = lower value
# [9] = molecular target: Phenylethanolamine N-methyltransferase (Homo sapiens) (UniProt P11086); test: as above; conditions: MTase-Glo luminescence, SAH detection, recombinant enzyme; measured here: PNMT max response; stronger effect = lower value
# [10] = qHTS to identify inhibitors of the type 1 interferon - major histocompatibility complex class I in skeletal muscle: primary screen against the NCATS Mechanism Interrogation Plate v5.0 (MIPE) Libary (AID 1347411); further: nearly all actives have a fitted effect of over 65% in size; further: potency means the concentration at half of the fitted maximal effect
# Method in brief: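 Immortalized human C25cl48 myoblasts with HiBit knocked into endogenous HLA-B*08:01 were stimulated with 4.0 ng/ml IFN-beta and exposed to compounds (11-point 1:3 titration, top 46 uM final) for 24 hrs at 37 C; HiBiT lytic luminescence measured.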
# Cytochrome P450 2D6 (Homo sapiens), sequence (P10635 whole entry, looked up): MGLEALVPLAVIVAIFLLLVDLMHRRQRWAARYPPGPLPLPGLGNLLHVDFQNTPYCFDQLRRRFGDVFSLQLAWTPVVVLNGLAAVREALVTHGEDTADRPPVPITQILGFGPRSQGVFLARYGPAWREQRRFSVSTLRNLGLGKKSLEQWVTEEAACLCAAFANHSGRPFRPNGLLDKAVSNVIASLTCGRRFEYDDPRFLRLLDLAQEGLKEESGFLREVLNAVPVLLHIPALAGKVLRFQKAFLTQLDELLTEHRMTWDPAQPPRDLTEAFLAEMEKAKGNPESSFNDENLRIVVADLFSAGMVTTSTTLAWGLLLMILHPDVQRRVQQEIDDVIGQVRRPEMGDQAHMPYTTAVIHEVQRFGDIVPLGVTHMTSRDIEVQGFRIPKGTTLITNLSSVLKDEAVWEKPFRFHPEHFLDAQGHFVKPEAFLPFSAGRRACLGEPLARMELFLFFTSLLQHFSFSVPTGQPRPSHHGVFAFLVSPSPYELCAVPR
# Cytochrome P450 2C9 (Homo sapiens), sequence (P11712 whole entry, looked up): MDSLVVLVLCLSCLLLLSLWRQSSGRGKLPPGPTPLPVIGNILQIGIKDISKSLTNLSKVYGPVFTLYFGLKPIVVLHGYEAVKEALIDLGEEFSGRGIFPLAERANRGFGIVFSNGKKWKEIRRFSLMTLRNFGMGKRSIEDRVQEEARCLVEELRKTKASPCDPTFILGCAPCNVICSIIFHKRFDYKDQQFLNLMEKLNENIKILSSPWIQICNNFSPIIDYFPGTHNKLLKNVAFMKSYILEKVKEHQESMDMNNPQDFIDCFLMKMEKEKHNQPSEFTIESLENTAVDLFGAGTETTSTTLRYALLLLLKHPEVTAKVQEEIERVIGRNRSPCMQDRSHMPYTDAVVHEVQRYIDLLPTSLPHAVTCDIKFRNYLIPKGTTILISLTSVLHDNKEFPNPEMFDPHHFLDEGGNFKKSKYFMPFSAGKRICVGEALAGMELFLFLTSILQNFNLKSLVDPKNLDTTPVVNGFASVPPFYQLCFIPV
# Nicotinamide N-methyltransferase (Homo sapiens), sequence (P40261 whole entry, looked up): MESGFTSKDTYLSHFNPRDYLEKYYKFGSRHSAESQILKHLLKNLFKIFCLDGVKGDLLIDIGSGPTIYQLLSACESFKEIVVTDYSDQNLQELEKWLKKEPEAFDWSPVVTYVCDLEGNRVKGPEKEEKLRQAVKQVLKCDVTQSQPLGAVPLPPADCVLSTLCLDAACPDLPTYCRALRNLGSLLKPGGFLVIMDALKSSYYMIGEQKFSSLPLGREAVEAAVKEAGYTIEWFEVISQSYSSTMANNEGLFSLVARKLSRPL
# Catechol O-methyltransferase (Homo sapiens), sequence (P21964 whole entry, looked up): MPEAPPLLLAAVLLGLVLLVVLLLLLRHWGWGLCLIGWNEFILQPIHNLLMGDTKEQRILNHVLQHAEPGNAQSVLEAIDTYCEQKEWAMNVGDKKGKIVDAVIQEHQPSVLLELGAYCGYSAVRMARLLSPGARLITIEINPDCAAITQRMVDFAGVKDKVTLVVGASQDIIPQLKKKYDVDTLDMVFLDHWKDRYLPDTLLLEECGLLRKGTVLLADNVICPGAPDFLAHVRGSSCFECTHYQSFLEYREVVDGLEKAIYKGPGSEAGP
# Phenylethanolamine N-methyltransferase (Homo sapiens), sequence (P11086 whole entry, looked up): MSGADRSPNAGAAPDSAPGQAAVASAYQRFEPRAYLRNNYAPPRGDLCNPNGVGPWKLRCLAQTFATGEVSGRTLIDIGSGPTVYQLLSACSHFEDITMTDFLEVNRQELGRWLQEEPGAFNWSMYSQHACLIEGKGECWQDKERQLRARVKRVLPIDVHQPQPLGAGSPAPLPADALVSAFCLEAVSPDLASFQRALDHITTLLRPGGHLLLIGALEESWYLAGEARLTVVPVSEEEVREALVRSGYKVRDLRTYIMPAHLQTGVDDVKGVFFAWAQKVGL
# Luciferin 4-monooxygenase (Photinus pyralis), sequence (P08659 whole entry, looked up): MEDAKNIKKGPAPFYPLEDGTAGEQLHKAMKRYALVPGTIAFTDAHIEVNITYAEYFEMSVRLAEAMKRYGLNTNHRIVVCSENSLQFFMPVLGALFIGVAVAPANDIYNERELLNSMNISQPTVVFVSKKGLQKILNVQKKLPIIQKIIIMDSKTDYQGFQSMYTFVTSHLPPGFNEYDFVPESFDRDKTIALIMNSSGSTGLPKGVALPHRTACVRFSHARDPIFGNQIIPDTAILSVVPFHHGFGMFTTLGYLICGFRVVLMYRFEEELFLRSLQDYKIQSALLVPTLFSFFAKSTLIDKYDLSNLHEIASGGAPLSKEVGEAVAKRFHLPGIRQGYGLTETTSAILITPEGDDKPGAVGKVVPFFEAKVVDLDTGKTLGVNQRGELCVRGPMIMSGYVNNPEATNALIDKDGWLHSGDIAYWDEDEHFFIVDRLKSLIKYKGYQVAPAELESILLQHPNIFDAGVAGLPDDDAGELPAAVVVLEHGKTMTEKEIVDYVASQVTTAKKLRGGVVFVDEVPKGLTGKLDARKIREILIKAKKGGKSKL
smiles,measurement,setting,value
CC(=O)Nc1ccc(C(=O)Nc2ccccc2N)cc1,Potency,[1],inactive
same,Potency,[2],inactive
same,Potency,CAOV3,inactive
same,Potency,PA-1,7.08 µM (active)
COc1ccc2c3ccnc4ccc(=O)n(c2c1)c43,Potency,[1],inactive
same,Potency,[2],inactive
same,Potency,CAOV3,inactive
same,Potency,PA-1,25.1 µM (active)
CC[C@H]1OC(=O)[C@H](C)[C@@H](O[C@H]2C[C@@](C)(OC)[C@@H](O)[C@H](C)O2)[C@H](C)[C@@H](O[C@@H]2O[C@H](C)C[C@H](N(C)C)[C@H]2O)[C@](C)(O)C[C@@H](C)/C(=N/OCOCCOC)[C@H](C)[C@@H](O)[C@]1(C)O,Potency,[2],inactive
same,Potency,PA-1,inactive
same,Potency,SKOV3,inactive
C[N+]1(C)[C@@H]2CC[C@H]1CC(OC(=O)C(O)c1ccccc1)C2 (stereo partly drawn),Potency,[1],inactive
same,Potency,[2],inactive
same,Potency,PA-1,inactive
same,Potency,SKOV3,inactive
CCCCC(=O)N(Cc1ccc(-c2ccccc2-c2nn[nH]n2)cc1)C(C(=O)O)C(C)C (stereo not drawn),Potency,[3],inactive
same,Potency,[1],inactive
same,Potency,[2],inactive
same,Potency,CAOV3,inactive
same,Potency,PA-1,inactive
CN(C)CC(=O)Nc1ccc2[nH]c(=O)c3ccccc3c2c1,Potency,[4],inactive
same,Potency,[5],13.5 µM (active)
same,Potency,[1],inactive
same,Potency,SKOV3,inactive
CC(C)c1ccc(NC(=O)C(c2ccccc2)N(C)C(=O)Cc2c[nH]c3ccccc23)cc1 (stereo not drawn),Potency,[4],10.7 µM (active)
same,Potency,[5],2.39 µM (active)
same,Potency,[2],inactive
same,Potency,PA-1,inactive
same,Potency,SKOV3,inactive
c1ccc(-c2cnc(Nc3ccc(OCCN4CCCC4)cc3)s2)cc1,Potency,[4],10.7 µM (active)
same,Potency,[2],inactive
same,Potency,CAOV3,inactive
same,Potency,SKOV3,35.5 µM (active)
CC1(C)SC2C(NC(=O)[C@H](NC(=O)N3CCNC3=O)c3ccccc3)C(=O)N2C1C(=O)O (stereo partly drawn),Potency,[1],inactive
same,Potency,CAOV3,inactive
same,Potency,PA-1,inactive
Cc1ccn(-c2cc(Cl)ccc2[C@@H](Oc2cc(-c3ccc(C[C@H](N)C(=O)O)cc3)nc(N)n2)C(F)(F)F)n1,activity,[6],-0.316%
same,"activity change, negative = inhibition",[7],0%
same,activity,[8],-31.2%
same,activity,[9],-1.43%
same,Potency,[1],inactive
same,Potency,[2],inactive
same,Potency,PA-1,inactive
same,Potency,SKOV3,inactive
Fc1ccccc1CNCc1ccc(-c2ccnc3[nH]ccc23)cc1,Potency,[4],0.477 µM (active)
same,Potency,[5],inactive
same,Potency,[1],inactive
same,Potency,PA-1,inactive
same,Potency,SKOV3,inactive
C[C@@H](CN1CCC(n2c(=O)[nH]c3cc(Cl)ccc32)CC1)NC(=O)c1ccc2ccccc2c1,Potency,[4],10.7 µM (active)
same,Potency,[5],0.239 µM (active)
same,Potency,[2],inactive
same,Potency,SKOV3,inactive
CC1=CC(=O)[C@@]2(C(C)C)C[C@@H]12,activity,[6],-4.64%
same,Potency,[7],48.2 µM (active)
same,activity,[8],-30.7%
same,activity,[9],-13.4%
same,Potency,[2],inactive
same,Potency,CAOV3,inactive
same,Potency,SKOV3,inactive
COc1cccc(NC[C@@H](O)Cn2c3ccc(Br)cc3c3cc(Br)ccc32)c1,Potency,[4],8.49 µM (active)
same,Potency,[5],inactive
same,Potency,[2],inactive
CNc1nc(-c2ccc3c(N)n[nH]c3c2)cc(N2CC(C(=O)NC3CCCCC3)CCC2C)n1 (stereo not drawn),Potency,[4],23.9 µM (active)
same,Potency,[5],2.13 µM (active)
same,Potency,[2],inactive
O=C(Nc1cccc(C(F)(F)F)c1)c1ccccc1NCc1ccncc1,Potency,CAOV3,inactive
CCC(=O)Nc1cccc(Oc2nc(Nc3ccc(N4CCN(C)CC4)cc3OC)ncc2Cl)c1,Potency,[10],inactive
same,Potency,[5],6.74 µM (active)
same,Potency,[1],1.89 µM (active)
COC(=O)/C=C/C(=O)N(O)CCCCNCc1ccc(COC(=O)Nc2cccc3ccccc23)cc1,Potency,[10],13.1 µM (active)
same,Potency,[2],inactive
NC(=Nc1ccc(CCNCc2cccc(Cl)c2)cc1)c1cccs1,Potency,[4],0.477 µM (active)
same,Potency,[5],12 µM (active)
same,Potency,[1],inactive
same,Potency,[2],inactive
same,Potency,PA-1,inactive
COc1ccc(NC(=O)N2CCc3c2ccc2ccccc32)cc1N1CCN(C)CC1,Potency,[4],19 µM (active)
same,Potency,[2],inactive
N#Cc1cccc(C#N)c1-c1nc2c3ccccc3c3cc(Cl)ccc3c2[nH]1,Potency,[1],inactive
same,Potency,CAOV3,inactive
same,Potency,PA-1,inactive
COc1cc(N2CCN(C)CC2)ccc1Nc1nccc(-c2cn(C)c3cnccc23)n1,Potency,[4],inactive
same,Potency,[5],inactive
same,Potency,SKOV3,12.6 µM (active)
COc1ccccc1-c1c[nH]c2ncc(-c3cncc(C(=O)N(C)C)c3)cc12,Potency,[5],3.38 µM (active)
same,Potency,[1],inactive
same,Potency,PA-1,31.6 µM (active)
COc1ccc(-c2cc(C(O)C3CCCCN3)c3ccccc3n2)cc1 (stereo not drawn),Potency,[5],10.7 µM (active)
same,Potency,[1],inactive
same,Potency,[2],inactive
same,Potency,SKOV3,28.2 µM (active)
CC[C@]1(O)C[C@H]2CN(CCC3C(=Nc4ccccc43)[C@@](C(=O)OC)(c3cc4c(cc3OC)N(C)[C@H]3[C@@](O)(C(N)=O)[C@H](O)[C@]5(CC)C=CCN6CC[C@]43[C@@H]65)C2)C1 (stereo partly drawn),Potency,CAOV3,inactive
same,Potency,PA-1,0.1 µM (active)
CCCc1c(C(C)C)nc(C(C)C)c([C@@H](C)O)c1-c1ccc(F)cc1O,Potency,[4],2.39 µM (active)
same,Potency,[5],4.77 µM (active)
same,Potency,[2],inactive
same,Potency,PA-1,inactive
